Our source for the outcome, Potency and max activation values is PubChem BioAssay (Tox21).

Each structure is given as a SMILES string. Values joined by “and” are separate entries in the source; they are usually repeats but may differ in a detail not shown here. Identical values can stand only once. Results filed as inconclusive are left out. More than one record can exist for a structure, and the calls need not agree. Active and inactive are the calls of the source. Unless noted, the call rests on the fitted dose curve; in most records, active means well fitted curve in the direction sought with a large enough effect in the repeat runs; inconclusive means weak or mixed curves; inactive means no such curve, though single readings can be large; an effect the other way counts as inactive or inconclusive.

Assay [1] has as its target Thyrotropin-releasing hormone receptor (Homo sapiens) (UniProt P34981). Kind of assay: qHTS assay to identify small molecule agonists of the thyrotropin-releasing hormone receptor (TRHR) signaling pathway (AID 1346891; calls by dose curve; further: series mostly up to about 58 µM). The method, boiled down:
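HEK293 cells expressing TRHR plated 18 h at 37 C/5% CO2, calcium dye-loaded 2 h at 37 C, then compound added (agonist mode); kinetic calcium fluorescence read 3 min at 1 s intervals; 15 concentrations in triplicate.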
A general note: Quantitative high-throughput screening tests each substance at several concentrations.

Assay [2] can be described thus: Human pregnane X receptor (PXR) small molecule agonists, qHTS cell viability counter screen (AID 1346977). Further: nearly all actives have a fitted effect of over 50% in size. The method, boiled down: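 PXR-Luc HepG2 cells (2,000/well, 5% charcoal-stripped FBS) preincubated 5 hr, then exposed to compounds 24 hr at 37 C. Viability read in the same wells by CellTiter-Fluor fluorescence, reagent added at 23 hr, 1 hr incubation.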
Assay [3] can be described thus: Caspase-3/7 induction in HepG2 cells by small molecules, qHTS assay (AID 1346978). Further: nearly all actives have a fitted effect of over 15% in size. Summed up:
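Wild-type HepG2 cells (2,000/well) were settled 5 h at 37 C, 5% CO2, then exposed to compounds in DMSO for 17 h. Caspase-3/7 activity was read by luminescence 30 min after adding Caspase-Glo 3/7 reagent at room temperature.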

Assay [4] in a line: Caspase-3/7 induction in CHO-K1 cells by small molecules, qHTS cell viability counter screen (AID 1346979). Further: nearly all actives have a fitted effect of over 35% in size. Further: potency means the concentration at half of the fitted maximal effect. The method, boiled down: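 Wild-type CHO-K1 cells (1,500/well) treated with compound after 5 h plating; after 16 h at 37C, viability read as CellTiter-Fluor fluorescence following 1 h reagent incubation, in the same wells as the caspase read.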
Assay [5] can be described thus: Caspase-3/7 induction in CHO-K1 cells by small molecules, qHTS assay (AID 1346980). Further: nearly all actives have a fitted effect of over 15% in size. The method, boiled down:
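Wild-type cells were seeded at 1,500 per well and settled 5 hr at 37 C, 5% CO2, then exposed to DMSO-dissolved compounds for 17 hr. Caspase-Glo 3/7 reagent was added, and luminescence was read after 30min at room temperature.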

Assay [6] is described as follows: Caspase-3/7 induction in HepG2 cells by small molecules, qHTS cell viability counter screen (AID 1346981). Further: nearly all actives have a fitted effect of over 30% in size. Further: potency means the concentration at half of the fitted maximal effect. Summed up:
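Treatment of HepG2 cells with DMSO-delivered compounds ran 16 hr at 37 C following a 5-hr pre-incubation of 2,000 cells/well. CellTiter-Fluor fluorescence, read after 1 hr, served as the viability measure in a qHTS format.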

The target in assay [7] is Nuclear receptor subfamily 1 group I member 2 (Rattus norvegicus) (UniProt Q9R1A7). Kind of assay: Rat pregnane X receptor (rPXR) activation by small molecules, qHTS assay (AID 1346983). Further: nearly all actives have a fitted effect of over 20% in size. The settings on record: rPXR luciferase reporter cells, One-Glo luminescence, 24 h; max activation: stronger effect = higher value. Summed up:
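Cell-based rPXR luciferase reporter assay, 2,000 cells per well, rested 5hr at 37 C before compound addition in DMSO, then 24 hr at 37 C. One-Glo reagent was added and luminescence read after 30 min at room temperature.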

In assay [8] the target is Nuclear receptor subfamily 1 group I member 2 (Homo sapiens) (UniProt O75469). The assay is described as follows: CYP3A4 induction through human pregnane X receptor (PXR) by small molecules, qHTS assay (AID 1346984). Further: nearly all actives have a fitted effect of over 40% in size. The method, boiled down:
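After 24 h at 37C with compound, DPX-2 cells (HepG2, co-transfected PXR response element and CYP3A4 promoter-luciferase) got 3uM final P450-Glo Luciferin-IPA for 3 h; One-Glo luminescence followed.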

Assay [9] shares this target. The assay is described as follows: Human pregnane X receptor (PXR) activation by small molecules, qHTS assay (AID 1346985). Further: nearly all actives have a fitted effect of over 40% in size. The method, boiled down: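 DPX-2 cells (HepG2 co-transfected with a PXR response element and a CYP3A4-promoter luciferase construct) were seeded at 2,000 per well, rested 5 hr at 37C, then exposed to DMSO-dissolved compounds for 24 hr. Activation was read as luciferase luminescence.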

The target in assay [10] is Acetylcholinesterase (Homo sapiens) (UniProt P22303). Kind of assay: Acetylcholinesterase (AChE) small molecule antagonists: enzyme-based qHTS assay (AID 1347397; calls by dose curve; further: nearly all actives have a fitted effect of over 55% in size; further: potency means the concentration at half of the fitted maximal effect). The settings on record: Potency: AChE enzyme activity inhibition. The method, boiled down: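 Tox21 library chemicals are tested in qHTS format against recombinant human AChE. The enzyme, dispensed at 50 mU/mL, sits with compound for 30 min at room temperature. A DTNB–acetylthiocholine cocktail follows, and colour is read after 10 min.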
Acetylcholinesterase (Homo sapiens), sequence (P22303 whole entry, looked up): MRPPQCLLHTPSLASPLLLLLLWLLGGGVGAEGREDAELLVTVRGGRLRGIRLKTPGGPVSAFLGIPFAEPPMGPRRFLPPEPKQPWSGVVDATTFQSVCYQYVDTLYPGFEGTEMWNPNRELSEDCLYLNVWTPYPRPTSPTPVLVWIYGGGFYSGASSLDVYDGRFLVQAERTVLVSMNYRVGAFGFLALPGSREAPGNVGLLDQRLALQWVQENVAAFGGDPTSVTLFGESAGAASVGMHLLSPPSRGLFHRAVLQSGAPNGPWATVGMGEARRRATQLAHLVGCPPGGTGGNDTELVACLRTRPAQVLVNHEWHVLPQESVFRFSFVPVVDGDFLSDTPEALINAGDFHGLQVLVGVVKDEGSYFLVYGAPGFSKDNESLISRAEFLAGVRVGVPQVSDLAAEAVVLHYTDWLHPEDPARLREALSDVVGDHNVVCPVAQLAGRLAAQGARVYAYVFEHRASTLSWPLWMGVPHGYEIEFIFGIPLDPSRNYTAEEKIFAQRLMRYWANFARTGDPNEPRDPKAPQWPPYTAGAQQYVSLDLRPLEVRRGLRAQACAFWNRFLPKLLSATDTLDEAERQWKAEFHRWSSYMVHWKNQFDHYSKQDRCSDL

Assay [11] shares this target. The assay is described as follows: Acetylcholinesterase (AChE) small molecule antagonists: fluorescence cell-based qHTS assay (AID 1347398; calls by dose curve; further: nearly all actives have a fitted effect of over 50% in size; further: potency means the concentration at half of the fitted maximal effect). The settings on record: Potency: AChE activity. Summed up: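 Cellular AChE inhibition: SH-SY5Y cells treated with test chemical for 30 min at 37 C, then acetylthiocholine hydrolysis followed over 40 min at room temperature via thiocholine-reactive Thiolite Green fluorescence (490/520 nm).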

For assay [12] the target is unchanged. Kind of assay: Acetylcholinesterase (AChE) small molecule antagonists: enzyme-based qHTS assay with human liver microsomes (AID 1347399; calls by dose curve; further: nearly all actives have a fitted effect of over 60% in size; further: potency means the concentration at half of the fitted maximal effect). The following applies: Potency: qHTS inhibition. The method, boiled down:
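Recombinant human AChE (50 mU/mL in the enzyme mix) and human liver microsomes (0.25 mg/mL final) were preincubated with compound and NADPH (0.25 mg/mL final) for 30 min at 37 C. Acetylthiocholine/DTNB was then added; thiocholine was read colorimetrically after 10 min at room temperature.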

Assay [13] addresses Cytochrome P450 2D6 (Homo sapiens) (UniProt P10635). The assay is described as follows: Cytochrome P450 Family 2 Subfamily D Member 6 (CYP2D6) small molecule antagonists: luciferase reporter qHTS assay (AID 1671196). Further: nearly all actives have a fitted effect of over 50% in size. Further: potency means the concentration at half of the fitted maximal effect. The method, boiled down: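 Chemicals tested for interference with CYP2D6 activity; proluciferin substrate, NADPH regeneration, 1 h at room temperature, luminescent detection.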
In general terms: Reporter assays use an easily measured gene product as a stand-in for the process of interest.

Assay [14] concerns the target Cytochrome P450 2C19 (Homo sapiens) (UniProt P33261). Kind of assay: Cytochrome P450 Family 2 Subfamily C Member 19 (CYP2C19) small molecule antagonists: luciferase reporter qHTS assay (AID 1671197). Further: nearly all actives have a fitted effect of over 65% in size. Further: potency means the concentration at half of the fitted maximal effect. Summed up: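 Enzyme-substrate mix with proluciferin substrate (P450-Glo CYP2C19 system) preincubated with compounds 10 min at room temperature; NADPH regeneration solution added, 37C for 1 h; detection reagent stops reaction, luminescence read after 20 min. Ketoconazole positive control.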

Assay [15] deals with Cytochrome P450 2C9 (Homo sapiens) (UniProt P11712). Kind of assay: Cytochrome P450 Family 2 Subfamily C Member 9 (CYP2C9) small molecule antagonists: luciferase reporter qHTS assay (AID 1671198). Further: nearly all actives have a fitted effect of over 50% in size. Further: potency means the concentration at half of the fitted maximal effect. Summed up: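 CYP2C9 activity was measured with a P450-Glo proluciferin substrate. Enzyme–substrate mix was held with compound for 10 min at room temperature, then NADPH regeneration solution was added for 1 h at 37C. Luciferin product was read as luminescence.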

For assay [16], the target named is Cytochrome P450 1A2 (Homo sapiens) (UniProt P05177). Kind of assay: Cytochrome P450 Family 1 Subfamily A Member 2 (CYP1A2) small molecule antagonists: luciferase reporter qHTS assay (AID 1671199). Further: nearly all actives have a fitted effect of over 50% in size. Further: potency means the concentration at half of the fitted maximal effect. The method, boiled down: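 Read-out is luminescence from luciferin detection reagent (20 min) proportional to CYP1A2 activity; compounds in DMSO preincubated 10 min with enzyme and proluciferin substrate, then NADPH regeneration solution, 1 h, room temperature.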
Cytochrome P450 1A2 (Homo sapiens), sequence (P05177 whole entry, looked up): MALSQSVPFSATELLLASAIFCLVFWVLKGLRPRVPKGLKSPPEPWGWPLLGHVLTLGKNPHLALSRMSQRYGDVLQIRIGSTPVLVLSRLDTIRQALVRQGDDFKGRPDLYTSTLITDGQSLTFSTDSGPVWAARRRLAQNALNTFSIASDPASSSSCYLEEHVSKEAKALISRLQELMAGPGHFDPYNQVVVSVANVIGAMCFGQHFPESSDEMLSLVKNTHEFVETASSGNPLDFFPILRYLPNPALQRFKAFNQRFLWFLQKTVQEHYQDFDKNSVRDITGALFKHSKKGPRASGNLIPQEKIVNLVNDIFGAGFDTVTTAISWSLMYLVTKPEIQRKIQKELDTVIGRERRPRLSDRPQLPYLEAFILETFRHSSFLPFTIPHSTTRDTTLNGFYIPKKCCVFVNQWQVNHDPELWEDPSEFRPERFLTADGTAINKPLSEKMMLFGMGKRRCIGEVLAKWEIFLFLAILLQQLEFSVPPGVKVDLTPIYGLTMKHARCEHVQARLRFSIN

The target of assay [17] is Voltage-gated inwardly rectifying potassium channel KCNH2 (Homo sapiens) (UniProt Q12809). Kind of assay: Human Ether-a-go-go-Related Gene (hERG) channel small molecule antagonists: fluorescence cell-based qHTS assay (AID 1671200). Summed up:
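hERG-U2OS cells plated overnight at 37 C, loaded with FluxOR II dye 1 h at RT in dark; after 10 min, thallium stimulus added. Fluorescence (480/540 nm) read kinetically for 2 min at 1 s intervals.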
For orientation: Block of hERG is tested as a sign of cardiac risk.

Assay [18] concerns the target Nuclear receptor subfamily 1 group I member 2 (Homo sapiens) (UniProt O75469). The assay is described as follows: Human pregnane X receptor (PXR) small molecule agonists, qHTS assay (AID 1346982). Further: nearly all actives have a fitted effect of over 35% in size. Further: potency means the concentration at half of the fitted maximal effect. Summed up: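 Stable HepG2 line reporting PXR-mediated CYP3A4 expression via luciferase. Treatment: 24 hr with compounds in DMSO at 37 C. Detection: ONE-Glo luminescence.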

The target of assay [19] is Cytochrome P450 3A4 (Homo sapiens) (UniProt P08684). The assay is described as follows: Cytochrome P450 Family 3 Subfamily A Member 4 (CYP3A4) small molecule antagonists: luciferase reporter qHTS assay (AID 1671201). Further: nearly all actives have a fitted effect of over 50% in size. Further: potency means the concentration at half of the fitted maximal effect. Summed up:
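P450-Glo CYP3A4 luminescent assay: compounds preincubated 10 min at room temperature with enzyme and proluciferin substrate, NADPH regeneration added, 1 h room-temperature reaction, stopped with luciferin detection reagent; luminescence read after 20 min. Ketoconazole positive control.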

For assay [20], the target named is Acetylcholinesterase (Homo sapiens) (UniProt P22303). The assay is described as follows: Acetylcholinesterase (AChE) small molecule antagonists: colormetric cell-based qHTS assay (AID 1347395; calls by dose curve; further: nearly all actives have a fitted effect of over 30% in size; further: potency means the concentration at half of the fitted maximal effect). The method, boiled down:
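SH-SY5Y cells attached overnight, exposed to compound 30 min at 37 C, then given DTNB/acetylthiocholine; after 90 min at 37 C, colorimetric thiocholine read gives cellular AChE activity.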
On the % scale 0 is the no-effect control and ±100 the full control effect.

Cytochrome P450 3A4 (Homo sapiens), sequence (P08684 whole entry, looked up): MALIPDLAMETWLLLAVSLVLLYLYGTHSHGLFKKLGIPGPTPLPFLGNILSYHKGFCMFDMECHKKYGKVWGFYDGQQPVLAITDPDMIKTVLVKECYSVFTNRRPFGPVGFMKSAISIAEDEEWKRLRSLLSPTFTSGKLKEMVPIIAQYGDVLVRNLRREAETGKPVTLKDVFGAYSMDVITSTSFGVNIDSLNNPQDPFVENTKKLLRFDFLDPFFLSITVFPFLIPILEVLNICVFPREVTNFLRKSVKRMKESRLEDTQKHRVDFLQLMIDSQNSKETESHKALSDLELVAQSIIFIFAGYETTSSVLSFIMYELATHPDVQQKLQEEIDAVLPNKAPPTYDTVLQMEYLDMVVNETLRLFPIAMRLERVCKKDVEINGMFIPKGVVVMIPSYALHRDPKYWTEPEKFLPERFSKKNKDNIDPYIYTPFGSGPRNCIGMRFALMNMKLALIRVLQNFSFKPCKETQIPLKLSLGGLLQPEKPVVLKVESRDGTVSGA
Cytochrome P450 2D6 (Homo sapiens), sequence (P10635 whole entry, looked up): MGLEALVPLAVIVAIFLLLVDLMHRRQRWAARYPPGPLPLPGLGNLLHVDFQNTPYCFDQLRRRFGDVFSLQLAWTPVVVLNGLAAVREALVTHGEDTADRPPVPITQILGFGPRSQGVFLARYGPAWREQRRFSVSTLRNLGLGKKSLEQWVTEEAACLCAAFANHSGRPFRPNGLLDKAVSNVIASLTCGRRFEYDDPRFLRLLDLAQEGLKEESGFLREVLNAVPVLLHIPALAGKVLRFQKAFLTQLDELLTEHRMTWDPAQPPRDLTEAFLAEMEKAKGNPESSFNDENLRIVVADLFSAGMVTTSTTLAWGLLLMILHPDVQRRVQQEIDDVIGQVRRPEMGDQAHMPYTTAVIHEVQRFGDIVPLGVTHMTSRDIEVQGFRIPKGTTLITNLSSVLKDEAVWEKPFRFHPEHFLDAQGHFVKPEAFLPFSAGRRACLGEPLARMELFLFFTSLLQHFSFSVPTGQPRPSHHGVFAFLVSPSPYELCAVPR
Thyrotropin-releasing hormone receptor (Homo sapiens), sequence (P34981 whole entry, looked up): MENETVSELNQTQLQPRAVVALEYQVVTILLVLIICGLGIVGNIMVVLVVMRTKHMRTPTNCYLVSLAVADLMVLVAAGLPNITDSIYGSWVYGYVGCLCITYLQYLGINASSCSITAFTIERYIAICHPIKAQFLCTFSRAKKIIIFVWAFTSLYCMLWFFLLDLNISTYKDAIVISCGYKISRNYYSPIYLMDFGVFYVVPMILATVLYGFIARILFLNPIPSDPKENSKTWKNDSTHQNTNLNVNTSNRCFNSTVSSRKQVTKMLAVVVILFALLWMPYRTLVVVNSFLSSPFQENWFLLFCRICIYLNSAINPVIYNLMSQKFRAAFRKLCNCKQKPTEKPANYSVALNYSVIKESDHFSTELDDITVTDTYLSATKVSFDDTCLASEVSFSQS
Voltage-gated inwardly rectifying potassium channel KCNH2 (Homo sapiens), sequence (Q12809 whole entry, looked up): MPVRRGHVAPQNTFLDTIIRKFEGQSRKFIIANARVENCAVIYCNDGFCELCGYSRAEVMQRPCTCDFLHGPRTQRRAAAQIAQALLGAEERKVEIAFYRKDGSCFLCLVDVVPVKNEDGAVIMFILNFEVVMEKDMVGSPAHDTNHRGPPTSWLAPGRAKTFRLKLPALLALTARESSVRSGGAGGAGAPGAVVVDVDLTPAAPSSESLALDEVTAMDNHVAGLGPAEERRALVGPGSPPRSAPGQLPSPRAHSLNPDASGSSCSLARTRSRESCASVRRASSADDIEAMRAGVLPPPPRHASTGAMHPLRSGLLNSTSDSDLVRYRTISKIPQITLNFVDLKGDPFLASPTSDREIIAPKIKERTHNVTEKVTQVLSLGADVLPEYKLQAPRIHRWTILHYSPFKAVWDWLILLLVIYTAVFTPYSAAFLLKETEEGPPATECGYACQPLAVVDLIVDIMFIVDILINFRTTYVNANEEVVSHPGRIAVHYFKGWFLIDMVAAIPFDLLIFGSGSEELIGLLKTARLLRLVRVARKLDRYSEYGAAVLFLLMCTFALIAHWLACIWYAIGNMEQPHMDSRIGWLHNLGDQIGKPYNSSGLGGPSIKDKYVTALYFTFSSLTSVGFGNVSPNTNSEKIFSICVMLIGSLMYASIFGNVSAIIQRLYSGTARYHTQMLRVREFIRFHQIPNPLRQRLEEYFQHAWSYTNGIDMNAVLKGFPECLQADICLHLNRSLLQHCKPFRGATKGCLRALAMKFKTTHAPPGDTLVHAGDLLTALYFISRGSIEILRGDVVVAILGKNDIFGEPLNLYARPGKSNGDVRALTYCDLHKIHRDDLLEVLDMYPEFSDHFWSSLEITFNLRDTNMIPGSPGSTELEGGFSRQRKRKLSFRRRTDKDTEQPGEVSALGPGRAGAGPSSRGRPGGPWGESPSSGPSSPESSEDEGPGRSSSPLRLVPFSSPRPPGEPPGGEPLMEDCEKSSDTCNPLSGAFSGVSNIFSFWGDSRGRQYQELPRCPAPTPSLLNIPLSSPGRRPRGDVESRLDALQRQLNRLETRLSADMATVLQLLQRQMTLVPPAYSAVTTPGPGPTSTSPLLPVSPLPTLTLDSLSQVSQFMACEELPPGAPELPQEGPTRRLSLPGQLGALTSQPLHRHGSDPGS
Cytochrome P450 2C19 (Homo sapiens), sequence (P33261 whole entry, looked up): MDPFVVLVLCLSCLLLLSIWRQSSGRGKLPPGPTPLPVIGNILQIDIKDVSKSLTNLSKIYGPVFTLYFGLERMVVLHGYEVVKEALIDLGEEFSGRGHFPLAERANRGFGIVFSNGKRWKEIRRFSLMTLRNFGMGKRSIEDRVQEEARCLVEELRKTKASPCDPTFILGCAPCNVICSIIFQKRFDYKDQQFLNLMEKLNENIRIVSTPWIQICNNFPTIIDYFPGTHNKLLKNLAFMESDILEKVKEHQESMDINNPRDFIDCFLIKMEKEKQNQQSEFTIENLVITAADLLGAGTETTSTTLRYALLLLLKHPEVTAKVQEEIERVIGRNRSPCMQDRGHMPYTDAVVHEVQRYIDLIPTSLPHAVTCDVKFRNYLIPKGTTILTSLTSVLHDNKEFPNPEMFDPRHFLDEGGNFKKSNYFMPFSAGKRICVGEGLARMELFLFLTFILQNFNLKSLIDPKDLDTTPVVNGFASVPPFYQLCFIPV
Nuclear receptor subfamily 1 group I member 2 (Homo sapiens), sequence (O75469 whole entry, looked up): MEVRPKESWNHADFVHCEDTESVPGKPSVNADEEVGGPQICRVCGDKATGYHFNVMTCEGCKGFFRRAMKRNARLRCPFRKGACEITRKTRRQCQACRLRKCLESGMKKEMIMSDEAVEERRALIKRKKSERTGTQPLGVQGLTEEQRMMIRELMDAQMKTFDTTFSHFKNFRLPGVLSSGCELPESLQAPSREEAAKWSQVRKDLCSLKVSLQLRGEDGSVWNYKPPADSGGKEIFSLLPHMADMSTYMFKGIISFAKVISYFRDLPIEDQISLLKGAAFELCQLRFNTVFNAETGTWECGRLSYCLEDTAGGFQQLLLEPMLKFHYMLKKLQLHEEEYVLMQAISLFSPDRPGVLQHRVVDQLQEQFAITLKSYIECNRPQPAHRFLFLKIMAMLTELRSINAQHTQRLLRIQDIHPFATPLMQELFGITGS

As for `CCOP(=S)(OCC)Oc1cc(C)nc(C(C)C)n1`, the result in assay [1], in [3] and in [5] was inactive. The Potency entry in assay [2], in assay [4], in assay [6], in [8], in assay [9] and in assay [10] was “inactive” in each case. For the same molecule, the Potency result in [13] and in assay [17] was “inactive” in each case. Moreover, the max activation in assay [7] is 0.813% (inactive). Also, the Potency in assay [11] is 35.8 µM (active) and 56.4 µM (active); in [12] it was “inactive and 8.71 µM (active)”; in assay [14], 56.7 µM (active) and 502 nM (active) and 692 nM (active); in [15], 35.8 µM (active) and 2.83 µM (active) and 2.45 µM (active); in [16], 6.33 µM (active) and 4.07 µM (active).
As for `CCOC(=O)CC(SP(=O)(OC)OC)C(=O)OCC` (configuration not stated), the molecule was classed as inactive in assay [1] and in [3]. Moreover, the Potency result in assay [2], in [4], in assay [6], in assay [18], in assay [13] and in [17] was “inactive” throughout. In assay [19], the Potency entry is “inactive”. Besides, the Potency is 3.38 µM (active) and 5.64 µM (active) in assay [10]; 954 nM (active) and 1.42 µM (active) in assay [11]; 60.2 µM (active) and 56.4 µM (active) in assay [12]; 53.6 µM (active) in [14]; 67.5 µM (active) and 71 µM (active) in assay [15]; 75.8 µM (active) and 71 µM (active) in assay [16].
Take `COc1cc(-c2ccc(N)c(OC)c2)ccc1N`: the molecule was classed as inactive in assay [1], in [3] and in assay [5]. Also, the Potency result in assay [2] and in [17] was “inactive” throughout. Besides, the Potency entry is “inactive and 58.3 µM (active)” in assay [4]; “inactive and 46.3 µM (active)” in [6]; 40.1 µM (active) and 39.5 µM (active) and 34 µM (active) in assay [13]; 12.7 µM (active) [middle of 4 runs] in assay [15]; 1.79 µM (active) [middle of 4 runs] in assay [16].
On to `Nc1ncc([N+](=O)[O-])s1`, for which the Potency entry in [2], in [18], in assay [20], in assay [10], in [11] and in assay [12] was “inactive” throughout. Besides, the Potency result in assay [13], in assay [17] and in assay [19] was “inactive” in each case. Also, the outcome in assay [3] and in assay [5] was inactive. Besides, the Potency in assay [4] was 30.9 µM (active) and inactive; in [6] it was 54.9 µM (active) and inactive; in assay [14], 71.6 µM (active) and 50.2 µM (active); in [15], 63.3 µM (active).
On to `N#Cc1ccccn1`, for which the molecule was classed as inactive in [1] and in assay [3]. Also, the Potency entry in assay [2], in assay [4], in assay [6], in assay [18], in [10] and in assay [11] was “inactive” each time. Besides, the Potency result in [12], in assay [13], in [15], in assay [16], in assay [17] and in [19] was “inactive” each time. For the same molecule, the Potency result in assay [14] was “inactive and 71 µM (active)”.
Consider `Cc1cccc(N)c1C`, for which the molecule was called inactive in assay [1] and in assay [3]. The Potency entry in assay [2], in assay [4], in assay [6], in assay [10], in [11] and in assay [12] was “inactive” each time. Moreover, the Potency entry in [17] is “inactive”. The Potency in assay [18] was 61.1 µM (active); in assay [13] it was 71 µM (active); in [14] it was “inactive and 31.7 µM (active)”; in assay [16], 36.9 µM (active) and 20 µM (active); in assay [19] it was 36.9 µM (active).
As to `CNC(=O)O/N=C(\SC)C(=O)N(C)C`, the Potency entry in assay [2], in assay [4], in [6], in assay [18], in [15] and in [16] was “inactive” in each case. The Potency entry in assay [17] and in assay [19] was “inactive” in each case. The molecule was called inactive in [3] and in assay [5]. Also, the Potency in [20] is 1.55 µM (active) and 1.42 µM (active); in assay [10] it was 2.45 µM (active) and 2.82 µM (active); in [11] it was 489 nM (active) and 632 nM (active); in assay [12] it was 12.3 µM (active) and 20 µM (active); in assay [13] it was 30.9 µM (active) and 28.2 µM (active); in assay [14], 34.6 µM (active) and 28.2 µM (active).
